Measurements: PubChem BioAssay AID686979 (National Center for Advancing Translational Sciences (NCATS), 2013)
Out of some 420,000 compounds screened, about 50,000 (12%) were called active. Not shown: some 26% with an inconclusive outcome. This is one part of a sample in which actives are shown more often than they occur. Unmarked numbers belong to inactive results. Calls follow the shape of the dose curve; as a rule, active = well fitted inhibition curve with a large enough effect; inconclusive = small, poorly fitted or top-dose-only effect; inactive = flat fitted curve, though single readings scatter.

Assay: qHTS for Inhibitors of human tyrosyl-DNA phosphodiesterase 1 (TDP1): qHTS in cells in presence of CPT; also: nearly all actives have a fitted effect of over 55% in size
Settings: chicken DT40 Tdp1-/-;hTDP1 cells + 20 nM CPT, ATP luminescence, 48 h; series mostly up to 46.2 µM; activity change, negative = growth inhibition: at the top concentration
Method in brief: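 Cell growth measured by CellTiter-Glo luminescence after a minimum 48 h, 37 C compound exposure with 20 nM CPT in Tdp1-knockout DT40 cells stably expressing hTDP1, seeded 400/well; qHTS titration format.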
% is scaled to controls: 0 for no effect and ±100 for the full control effect; potency is read from the fitted curve at half-maximal effect.

Structure (SMILES) | activity change, negative = growth inhibition [%] | Potency
COc1ccccc1NC(=O)c1c(Br)cnn1C | -14.9 | –
FC(F)(F)c1cccc(Nc2ncnc3ccccc23)c1 | – | 11.6 µM (active)
COc1ccccc1N1CCN(CC(=O)NCCc2ccc(S(N)(=O)=O)cc2)CC1 | 3.09 | –
O=C(C[n+]1cc(Br)cc2ccccc21)c1ccc(F)cc1 | – | 14.1 µM (active)
CCN(CC(=O)Nc1c(F)cccc1F)C(=O)c1cnc(C)cn1 | 1.54 | –
Cc1c(Br)c([N+](=O)[O-])nn1CC(=O)N1CCN(Cc2ccccc2)CC1 | 0.502 | –
COC(=O)C1=C(C(=O)c2ccc(C)cc2)C(c2ccccc2)n2nnnc2N1 (stereo unspecified) | 6 | –
COc1cccc(-c2nc3nc(C)cc(C)n3c2NC2CCCCC2)c1 | – | 18.4 µM (active)
Cc1nn(CC(=O)NCc2ccccn2)c(C)c1[N+](=O)[O-] | 11.2 | –
Cc1cccc(C(=O)OC(C)CN2CCCC2)c1 (stereo unspecified) | -0.708 | –
CCOC(=O)C(=CNNc1ccsc1C(=O)OC)C(=O)OCC | – | 18.4 µM (active)
CCCCN(C(=O)c1cccc(N2C(=O)c3ccccc3C2=O)c1)c1c(N)n(CCCC)c(=O)[nH]c1=O | -0.716 | –
COc1cccc(/C=C/C(=O)Nc2ccc3c(c2)OCCO3)c1 | -16.5 | –
COc1cc(C(=O)N2CCN(C3CCC(C)CC3)CC2)cc(OC)c1OC (stereo unspecified) | -24.6 | –
C[C@@H]1CN([C@@H](C)CO)S(=O)(=O)c2ccc(-c3ccc(C(=O)N(C)C)cc3)cc2O[C@@H]1CN(C)Cc1ccccc1C(=O)O | 9.29 | –
O=C(CCc1ccccc1)NCc1cccnc1 | 3.47 | –
CN(NC(=O)c1ccccc1)c1nc2ccccc2nc1C(F)(F)F | – | 8.2 µM (active)
O=C(CNCc1ccc(Cl)cc1)Nc1cccc(C(=O)O)c1 | -7.19 | –
COc1ccccc1CNS(=O)(=O)c1cc2c3c(c1)CCC(=O)N3CCC2 | -24.7 | –
Cn1nccc1/C=N\NC(=O)c1ccc(Cl)cc1 | -7.55 | –
S=C(Nc1ccc(Br)cc1Cl)NC1CCN(Cc2ccccc2)CC1 | – | 18.4 µM (active)
Cc1cccc(NC(=O)CSc2nc3c(c(=O)[nH]2)CCCC3)c1C | -21.3 | –
COc1cccc(/C=C2\SC(=S)N(CCCC(=O)N3CCOCC3)C2=O)c1 | – | 18.4 µM (active)
c1n[nH]c(NCc2ccc3c(c2)OCO3)n1 | -0.691 | –
Cc1cccc(NC(=O)NC2(C)CCS(=O)(=O)C2)c1 (stereo unspecified) | 25.1 | –
COc1ccc(N2CCN(C(=O)CNS(=O)(=O)c3ccc(C)c(C)c3)CC2)cc1 | -0.48 | –

Structure (SMILES) | activity change, negative = growth inhibition [%] | Potency
CCCn1c(=S)[nH]c2ccc(C(F)(F)F)cc21 | 4.89 | –
COc1ccc(NC(=O)c2ccccc2[N+](=O)[O-])cc1OC | 7.09 | –
Cc1cccc(OCC(=O)OCC(=O)Nc2ccc(Cl)cn2)c1 | 0.866 | –
COc1ccc(-c2cc(C(=O)NC(C(=O)O)C(C)C)c(C)o2)cc1OC (stereo unspecified) | 6.13 | –
CCOC(=O)c1ccc(NC(=S)N2CCN(c3ccccn3)CC2)cc1 | 1.63 | –
CCCc1nnc(SCC(=O)N2C(C)CCCC2C)n1CC (stereo unspecified) | 4.32 | –
Brc1ccc(-c2n(-c3ccccn3)c3ccccc3[n+]2-c2ccccn2)cc1 | – | 18.4 µM (active)
C=CCNC(=S)/N=c1/ccccn1Cc1ccccc1 | – | 7.31 µM (active)
C=CCn1c(SCC(=O)NCCCO)nc2sc3c(c2c1=O)CCC3 | 11.1 | –
CCOc1ccc(CNC(=O)c2ccc3c(c2)nnn3C2CCCC2)cc1 | -29.4 | –
Cc1nc2ccc(N)nc2nc1C | – | inactive
O=C(CSc1nc2ccc(Nc3nc(N4CCOCC4)nc(N4CCOCC4)n3)cc2s1)NCc1ccco1 | – | 25.9 µM (active)
CCOC(=O)C1=C(N)N2C(=O)C(C)SC2=C(C(=O)OCC)C1c1cc(OC)c(OC)c(OC)c1 (stereo unspecified) | 4.66 | –
CC(=O)Nc1ccc(Sc2ccccc2C(=O)N2CCCC2)cn1 | -23.3 | –
O=C(Cc1ccc(-n2c(=O)c3sccc3n(Cc3ccc(F)cc3)c2=O)cc1)NCc1ccco1 | – | 16.4 µM (active)
COc1ccccc1OCCNC(=O)CCNC(=O)c1ccccc1Cl | 9.3 | –
O=C(CN1CCCCC1)Nc1ccccc1C(=O)NC1CC1 | 13.4 | –
C=CCc1ccccc1OCC(O)CN1CCN(CCO)CC1 (stereo unspecified) | -1.41 | –
O=C(O)c1ccc(/C=C2\SC(=S)N(NC(=O)c3ccc(Br)cc3)C2=O)cc1 | -6.8 | –
CCOc1ccccc1N1CN(Cc2ccccc2)CNC1=S | -17.4 | –
COc1ccccc1CNC(=O)CN1CCC(n2cnc3cc(F)ccc32)CC1 | -7.82 | –
Nc1nnc(SCn2nnc3ccccc3c2=O)s1 | 3.45 | –
CC[C@]12c3[nH]c4ccc(Cl)cc4c3CCN1C(=O)[C@@H](CC(=O)NCCCOC)C[C@@H]2C(=O)N1CCN(C(=O)C2CC2)CC1 | -25.7 | –
Cc1ccc(Cl)cc1NC(=O)CSc1nccn1C | -9.01 | –
COc1cc([N+](=O)[O-])cc([N+](=O)[O-])c1NC(=O)N1CCOCC1 | -20 | –
